Assay results published in PubChem BioAssay AID493170 (National Center for Advancing Translational Sciences (NCATS), 2011).
Records with an inconclusive call do not appear. Activity calls are given as the source filed them. Calls follow the shape of the dose curve; as a rule, active = well fitted inhibition curve with a large enough effect; inconclusive = small, poorly fitted or top-dose-only effect, or effect the other way; inactive = flat fitted curve, though single readings scatter.

What follows are compounds tested against Ubiquitin carboxyl-terminal hydrolase 2 (Homo sapiens) (UniProt O75604) (assay: Ub-rhodamine 110 based assay for inhibitors Ubiquitin-specific Protease USP2a). Conditions: USP2a Ub-rhodamine110 cleavage, fluorescence; series mostly up to 38.3 µM.
Text: NIH Molecular Libraries Probe Centers Network [MLPCN] NIH Chemical Genomics Center [NCGC] MLPCN Grant: XO1-MH079852-01 PI Name: Nicholson, Ben. Progenra Inc, Malvern, PA NCGC Assay Overview: Homeostasis of cellular proteins is maintained through a combination of synthesis and degradation. The pathway that accounts for the majority of protein degradation is the ubiquitin-proteasomal pathway. Ubiquitin (Ub) is highly conserved in all cells and the generation of a multi-Ub chain typically targets proteins for degradation by the proteasome. However, ubiquitination is highly reversible and dynamic. Deubiquitination, the reverse process, is catalyzed through the action of enzymes referred to as isopeptidases or deubiquitinating enzymes (DUBs). This group of enzymes is collectively responsible for maintaining adequate pools of free ubiquitin and regulating the ubiquitination status of cellular proteins. The class of DUBs referred to as the ubiquitin-specific proteases (USP) family functions endoproteolytically to cleave Ub chains from a wide range of protein substrates. USP2a deubiquitinates fatty acid synthase (FASN) which has recently been identified as an emerging oncology target. To identify inhibitors of USP2a a cell-free assay was employed. This assay measures cleavage of a profluorescent substrate (Ub-Rhodamine 110; Boston Biochem Cat#: U-555) by USP2a. The assay gives a fluorescent read-out at excitation/emission wavelengths of 485/531. The USP2a enzyme was provided by Progenra, Inc. licensed for sale by LifeSensors, Inc.
NCGC Assay Protocol: The assay buffer, prepared fresh at the day of the assay, contains 20mM Tris-HCl pH 8.0, 2mM CaCl2, 2mM beta-Mercaptoethanol, 0.05% CHAPS. 3uL of 10 nM (5 nM final) USP2a, was dispensed into a medium-binding black solid Kalypsys 1,536 well plate using the Kalypsys dispenser. The assay plate was then pinned with 23nL compounds in DMSO with a Kalypsys pintool in columns 5-48 (0.3% final DMSO concentration). The negative control was buffer/DMSO only in column 3. The assay plate is incubated at RT for 30min. Subsequently, 3uL of 300 nM Ub-Rhod110 (150 nM final) was dispensed into the plate using a Kalypsys dispenser. Plates were read after every minute for 7 min on a ViewLux (Perkin Elmer) plate reader using the following wavelengths: Ex 485nm /Em 531nm. Data were normalized to the AC100 inhibition (buffer alone). Concentration-response curves were fitted to the normalized data and the concentration-response curves were then classified based on curve quality (r2), response magnitude and degree of measured activity. The time zero reading was used to flag fluorescence artifacts.
Also: nearly all actives have a fitted effect of over 50% in size.
Potency is read from the fitted curve at half-maximal effect.

Ubiquitin carboxyl-terminal hydrolase 2 (Homo sapiens), sequence (O75604 whole entry, looked up): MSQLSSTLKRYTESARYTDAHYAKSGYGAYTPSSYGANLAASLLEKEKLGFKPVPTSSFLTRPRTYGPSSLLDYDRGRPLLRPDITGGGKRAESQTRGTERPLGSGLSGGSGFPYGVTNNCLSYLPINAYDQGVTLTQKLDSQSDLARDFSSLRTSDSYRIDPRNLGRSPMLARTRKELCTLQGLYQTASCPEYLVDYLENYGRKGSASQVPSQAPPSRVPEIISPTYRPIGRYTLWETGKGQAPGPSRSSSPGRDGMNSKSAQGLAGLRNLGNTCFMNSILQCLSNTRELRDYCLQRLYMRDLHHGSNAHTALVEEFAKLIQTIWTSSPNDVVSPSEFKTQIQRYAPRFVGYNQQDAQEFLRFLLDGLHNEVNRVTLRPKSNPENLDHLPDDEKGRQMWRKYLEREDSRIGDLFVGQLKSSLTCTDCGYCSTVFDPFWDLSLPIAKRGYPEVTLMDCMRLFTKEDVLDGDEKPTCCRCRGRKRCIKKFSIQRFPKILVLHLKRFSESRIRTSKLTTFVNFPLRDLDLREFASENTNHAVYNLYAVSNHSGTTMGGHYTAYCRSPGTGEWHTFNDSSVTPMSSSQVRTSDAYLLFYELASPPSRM

Potency, inactive:
COc1ccc(-c2[nH]ncc2/C=C(/C#N)C(=O)NC2CCCCC2)cc1, CCSc1nc(N2CCCCC2)c2c(c1C#N)CCCC2, COc1ccc2[nH]c(=O)c(CN(Cc3ccco3)Cc3nnnn3Cc3ccccc3)cc2c1, Nc1c(C(=O)Nc2ccc(Cl)cc2)oc2ccccc12, Cn1nc(CC(=O)NCc2ccc(F)cc2)c2ccccc2c1=O, COc1ccccc1C(=O)N1CCN=C1SC, Nc1c(C(=O)Nc2ccc3c(c2)OCCO3)nnn1CCc1ccccc1, Cc1ccc(-c2c(C)n([O-])c3c([n+]2=O)CCC3)o1, COc1cccc(N2CCN(C(=O)CN(C)S(=O)(=O)c3ccc4c(c3)CCC(=O)N4)CC2)c1, Nc1ccc2nc(-c3ccc(N)c(Cl)c3)[nH]c2c1, CC(C)CC(=O)Nc1cccc(-c2nc3ccccc3o2)c1, Cc1ccc(/C(N)=N/OC(=O)Oc2ccccc2)cc1, Cc1ccc(C(C(=O)NC2CCCC2)N2CCc3ccccc32)cc1 (stereo not given), CCOc1ccc(Cn2nnc(C(=O)NCc3ccccc3)c2N)cc1, COc1ccc(NC(=S)NC(=O)/C=C/c2ccco2)cc1, Cn1c(SCc2nc3ccccc3s2)nnc1-c1cccs1, Cn1c(=O)[nH]c(=O)c2c1nc(NCc1ccccc1)n2CCCc1ccccc1, CCCc1nc(SCC(N)=O)[nH]c(=O)c1CC, O=C(CSc1nc(N2CCCCC2)nc(N2CCCCC2)n1)N1CCN(c2ccccc2)CC1, O=C(NC1CCCC1)C1C2C=CC(C2)C1C(=O)N1CCOCC1 (stereo not given), CCn1c2ccccc2c2nc3ccccc3nc21, CCOC(=O)c1[nH]c2ccc(OC)cc2c1NC(=O)CCN1CCC(C)CC1, NC1=NC2(CCC(c3ccccc3)CC2)n2c(nc3ccccc32)N1 (stereo not given), CCOC(=O)C1CCN(CC(O)COc2ccc(C(C)(C)C)cc2)CC1 (stereo not given), CC1(C)CC(=O)C=C(NCc2cccs2)C1, CCCn1c(C)cc(C)c(C#N)c1=O, COc1ccc(-c2cc(C(F)(F)F)nc(S(C)(=O)=O)n2)cc1, CCOC(=O)c1c(C)[nH]c(C(=O)COC(=O)CSC)c1C, CNc1nc(OCCNC(=O)Nc2ccccc2)nc(N2CCOCC2)n1, Cc1cc(C)n2nc(S(=O)(=O)NCCc3ccccc3)nc2n1, O=C(N/N=C/C=C/c1ccccc1)c1ccncc1

Potency, active:
O=C(CSc1nnc(SCc2ccccc2)s1)N/N=C/c1c[nH]c2ccccc12 10 µM, O=C1N=c2ccccc2=C1c1sc(Nc2ccc(O)cc2)nc1O 7.94 µM, O=C(Nc1nc(-c2ccco2)c(-c2ccco2)s1)C1CC(=O)N(c2ccc3c(c2)OCCO3)C1 (stereo not given) 2.51 µM, Cc1ccc(S(=O)(=O)N2[C@@H](c3ccccc3F)C(C(=O)O)=CC[C@H]2c2ccc(Cl)c(Cl)c2)cc1 11.2 µM, Cc1ccc(NC(=O)COC(=O)c2ccc(NC(=O)CC#N)cc2)cc1S(=O)(=O)N1CCOCC1 10 µM, O=C(O)C1Nc2c(O)cc(Cl)c([N+](=O)[O-])c2C2C=CCC12 (stereo not given) 3.98 µM, C=C1c2cccc(O)c2C(=O)C2C(=O)[C@]3(O)C(=O)C(C(N)=O)C(=O)[C@@H](N(C)C)[C@@H]3[C@@H](O)[C@H]12 (stereo not given in full) 8.91 µM, Cc1noc(/C=C/c2ccco2)c1S(=O)(=O)N1CCC(C(=O)N(C)Cc2ccccc2)CC1 10 µM, O=C1Nc2ccccc2SC(c2ccccc2)C1O (stereo not given) 3.98 µM
